Measured values from PubChem BioAssay.
Activity calls are given as the source filed them.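 The calls were made as follows, unless noted: active = inhibition at or above 50% at 10 µM; inactive = inhibition below 50%.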

Assay: blockers of RIG-like receptor reporter activation – cell-based, Sendai virus stimulus, luciferase, 10K MLSCN set, TLR/RLR signaling modifier project, primary screen (AID 602276);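 also: firefly luciferase from ISG56 promoter only with Renilla not read in this screen; 0% = Sendai virus plus DMSO and 100% = medium plus DMSO without virus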
Conditions: HEK293 RL24 IRF3 luciferase reporter, at 10 µM, active compounds read high

inhibition, inactive:
CCCCNc1cc(C)oc(=O)c1C(C)=O -0.373%
COc1ccc2c(c1)C(=O)N(c1ccccc1OC)C(=O)C2 14.7%
Cc1ccc(S(=O)(=O)NCC(=O)N(CC(=O)NC2CCCCC2)Cc2ccco2)cc1 8.19%
CN(C)/C=C1\N=C(c2ccc3c(c2)OCO3)OC1=O -20.5%
CCc1ccccc1NC(=O)CCc1nc(-c2ccc(C)cc2)no1 14.1%
COc1ccc(CNC(=O)c2cnc3n(c2=O)CCS3)cc1 10.9%
CCOC(=O)Cc1csc(NC(=O)CSc2nnc(C)n2C)n1 -24.8%
NC(=O)NC(c1ccccc1)c1ccccc1F (stereo not given) 2.53%
O=C(NCCN1CCOCC1)NC1(C(F)(F)F)Oc2ccc(Cl)cc2O1 (stereo not given) 24.6%
CCOc1ccc(Cn2nnc(C(=O)NCc3ccc(OC)cc3)c2N)cc1 17.5%
CC(=O)Nc1cccc(Oc2nc(C)cc(C)c2C#N)c1 2.68%
O=P1(O)C=C(c2ccccc2)NC(c2ccccc2)=C1 10.1%
Cc1cc2ccccc2c(=O)n1CC(=O)N(C)c1ccc(F)cc1 2.03%
COCCN(Cc1cc2cc3c(cc2n2nnnc12)OCO3)C(=O)c1ccccc1F 3.47%
c1coc(CN(Cc2cccs2)Cc2nnnn2C2CCCCC2)c1 19.6%
c1ccc(-c2nn3c(Cn4nnc5ccccc54)nnc3s2)nc1 -11.7%
O=C(CSCc1cccs1)N1CCCC1 -30.1%
CCOc1ccccc1-n1c(SCC(=O)NC(C)CC)nnc1-c1ccoc1C (stereo not given) 18.6%
CCOC(=O)N1CCC(n2c(=S)[nH]c3cc(OC)c(OC)cc3c2=O)CC1 14.4%
Cc1ccc(Cn2c(SCCN3CCCCC3)nc3c2c(=O)[nH]c(=O)n3C)cc1 3.78%
Cc1ccc(Cn2ccc(NC(=O)c3cc(-c4cccs4)on3)n2)cc1 -3.96%
Cc1nnc(N2C(=O)C(O)=C(C(=O)c3ccco3)C2c2ccc(F)cc2)s1 (stereo not given) 12.3%
COC(=O)c1cc(=O)nc2sc(-c3cccs3)nn12 12.6%
CCN(CC)CCCNc1oc(-c2cccc(Cl)c2)nc1C#N 8.46%
Cn1c(SCC(=O)O)nnc1C1CCCCC1 -46.6%
CC1CCN(C(=O)CSc2nnc(-c3ccc(S(=O)(=O)N4CCOCC4)cc3)n2C)CC1 3.11%
COCCn1nnnc1C(c1cccs1)N1CCN(c2cc(C)ccc2C)CC1 (stereo not given) 11.1%
CC1CCc2nn(CC(=O)NCCN3CCOCC3)cc2C1 (stereo not given) 7.91%
CCOC(=O)c1c(C)[nH]c(C(=O)Cn2c(=O)c3c(ncn3CC)n(Cc3ccccc3)c2=O)c1C 15.3%
COc1cccc(C(=O)Nc2cc(C)c3c(=O)oc4ccccc4c3n2)c1 10.3%
O=C(CN1C(=O)COc2ccccc21)N(Cc1cccnc1)Cc1ccccc1F 15.9%
O=c1c2ccccc2c(/C=N/n2cnnc2)c(O)n1-c1ccccc1 -3.33%
COCCNC(=O)C1CCCN(c2ncccn2)C1 (stereo not given) 14.2%
COc1ccc(CNc2nc(NCc3ccc(OC)cc3)n(S(C)(=O)=O)n2)cc1 2.7%
O=C(CSc1nnc2c3cc(F)ccc3nc(-c3ccccc3)n12)N1CCOCC1 -0.506%
CSc1nc(N)nc(SCCS(=O)(=O)c2ccc(Cl)cc2)c1C#N 5.62%
CCOC(=O)c1sc2nc(NC(=O)C3CCCCC3)sc2c1C -10.3%
CC(C)(C)OC(=O)NCCc1nnc(SCC(=O)c2ccc(Cl)cc2)o1 5.48%
Cc1nc2ccc(C(=O)c3ccccc3)cc2[nH]1 -30.7%
CCOC(=O)c1ccc(NC(=O)CSCc2ccco2)cc1 1.64%

Assay: TLR3 IRF3 reporter activation blockers – cell-based, poly I:C stimulus, luciferase, 10K MLSCN set, primary screen (AID 602277;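 active = inhibition of the reporter signal at or above 50%; inactive = inhibition below 50%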)
Conditions: HEK293-TLR3 RL24 IRF3 luciferase reporter, at 10 µM, active compounds read high

inhibition, inactive:
CCCCNc1cc(C)oc(=O)c1C(C)=O 22.9%
COc1ccc2c(c1)C(=O)N(c1ccccc1OC)C(=O)C2 10.2%
Cc1ccc(S(=O)(=O)NCC(=O)N(CC(=O)NC2CCCCC2)Cc2ccco2)cc1 20%
CN(C)/C=C1\N=C(c2ccc3c(c2)OCO3)OC1=O -55.4%
CCc1ccccc1NC(=O)CCc1nc(-c2ccc(C)cc2)no1 47.2%
COc1ccc(CNC(=O)c2cnc3n(c2=O)CCS3)cc1 29.1%
CCOC(=O)Cc1csc(NC(=O)CSc2nnc(C)n2C)n1 -19.7%
NC(=O)NC(c1ccccc1)c1ccccc1F (stereo not given) 25.9%
O=C(NCCN1CCOCC1)NC1(C(F)(F)F)Oc2ccc(Cl)cc2O1 (stereo not given) 37.9%
CCOc1ccc(Cn2nnc(C(=O)NCc3ccc(OC)cc3)c2N)cc1 30.1%
CC(=O)Nc1cccc(Oc2nc(C)cc(C)c2C#N)c1 22.3%
O=P1(O)C=C(c2ccccc2)NC(c2ccccc2)=C1 7.48%
Cc1cc2ccccc2c(=O)n1CC(=O)N(C)c1ccc(F)cc1 9.91%
COCCN(Cc1cc2cc3c(cc2n2nnnc12)OCO3)C(=O)c1ccccc1F 5.93%
c1coc(CN(Cc2cccs2)Cc2nnnn2C2CCCCC2)c1 24.5%
c1ccc(-c2nn3c(Cn4nnc5ccccc54)nnc3s2)nc1 -3.15%
O=C(CSCc1cccs1)N1CCCC1 -81.3%
CCOc1ccccc1-n1c(SCC(=O)NC(C)CC)nnc1-c1ccoc1C (stereo not given) 17.4%
CCOC(=O)N1CCC(n2c(=S)[nH]c3cc(OC)c(OC)cc3c2=O)CC1 23.2%
Cc1ccc(Cn2c(SCCN3CCCCC3)nc3c2c(=O)[nH]c(=O)n3C)cc1 32.9%
Cc1ccc(Cn2ccc(NC(=O)c3cc(-c4cccs4)on3)n2)cc1 -7.39%
Cc1nnc(N2C(=O)C(O)=C(C(=O)c3ccco3)C2c2ccc(F)cc2)s1 (stereo not given) 19.7%
COC(=O)c1cc(=O)nc2sc(-c3cccs3)nn12 29.9%
CCN(CC)CCCNc1oc(-c2cccc(Cl)c2)nc1C#N 27.9%
Cn1c(SCC(=O)O)nnc1C1CCCCC1 -23.7%
CC1CCN(C(=O)CSc2nnc(-c3ccc(S(=O)(=O)N4CCOCC4)cc3)n2C)CC1 0.175%
COCCn1nnnc1C(c1cccs1)N1CCN(c2cc(C)ccc2C)CC1 (stereo not given) 16.2%
CC1CCc2nn(CC(=O)NCCN3CCOCC3)cc2C1 (stereo not given) 24.3%
CCOC(=O)c1c(C)[nH]c(C(=O)Cn2c(=O)c3c(ncn3CC)n(Cc3ccccc3)c2=O)c1C 24.5%
COc1cccc(C(=O)Nc2cc(C)c3c(=O)oc4ccccc4c3n2)c1 22.2%
O=C(CN1C(=O)COc2ccccc21)N(Cc1cccnc1)Cc1ccccc1F 32.6%
O=c1c2ccccc2c(/C=N/n2cnnc2)c(O)n1-c1ccccc1 6.58%
COCCNC(=O)C1CCCN(c2ncccn2)C1 (stereo not given) 20.8%
COc1ccc(CNc2nc(NCc3ccc(OC)cc3)n(S(C)(=O)=O)n2)cc1 -1.73%
O=C(CSc1nnc2c3cc(F)ccc3nc(-c3ccccc3)n12)N1CCOCC1 -0.765%
CSc1nc(N)nc(SCCS(=O)(=O)c2ccc(Cl)cc2)c1C#N 12.8%
CCOC(=O)c1sc2nc(NC(=O)C3CCCCC3)sc2c1C -9.22%
CC(C)(C)OC(=O)NCCc1nnc(SCC(=O)c2ccc(Cl)cc2)o1 34.1%
Cc1nc2ccc(C(=O)c3ccccc3)cc2[nH]1 -56.7%
CCOC(=O)c1ccc(NC(=O)CSCc2ccco2)cc1 -14.9%
